The text below walks through data of ChEMBL document CHEMBL1961873, “Compounds: GSK PKIS; Assays: Nanosyn kinase panel” (2012).

As usually defined, the inhibition is the drop in the measured response relative to a control, in per cent.

“And” between values parts separate entries of the source, which are not always exact repeats. Identical values can stand only once.

The experiment addresses T1, Tyrosine-protein kinase receptor TYRO3 (Homo sapiens) (UniProt Q06418).
T1 sequence (whole entry): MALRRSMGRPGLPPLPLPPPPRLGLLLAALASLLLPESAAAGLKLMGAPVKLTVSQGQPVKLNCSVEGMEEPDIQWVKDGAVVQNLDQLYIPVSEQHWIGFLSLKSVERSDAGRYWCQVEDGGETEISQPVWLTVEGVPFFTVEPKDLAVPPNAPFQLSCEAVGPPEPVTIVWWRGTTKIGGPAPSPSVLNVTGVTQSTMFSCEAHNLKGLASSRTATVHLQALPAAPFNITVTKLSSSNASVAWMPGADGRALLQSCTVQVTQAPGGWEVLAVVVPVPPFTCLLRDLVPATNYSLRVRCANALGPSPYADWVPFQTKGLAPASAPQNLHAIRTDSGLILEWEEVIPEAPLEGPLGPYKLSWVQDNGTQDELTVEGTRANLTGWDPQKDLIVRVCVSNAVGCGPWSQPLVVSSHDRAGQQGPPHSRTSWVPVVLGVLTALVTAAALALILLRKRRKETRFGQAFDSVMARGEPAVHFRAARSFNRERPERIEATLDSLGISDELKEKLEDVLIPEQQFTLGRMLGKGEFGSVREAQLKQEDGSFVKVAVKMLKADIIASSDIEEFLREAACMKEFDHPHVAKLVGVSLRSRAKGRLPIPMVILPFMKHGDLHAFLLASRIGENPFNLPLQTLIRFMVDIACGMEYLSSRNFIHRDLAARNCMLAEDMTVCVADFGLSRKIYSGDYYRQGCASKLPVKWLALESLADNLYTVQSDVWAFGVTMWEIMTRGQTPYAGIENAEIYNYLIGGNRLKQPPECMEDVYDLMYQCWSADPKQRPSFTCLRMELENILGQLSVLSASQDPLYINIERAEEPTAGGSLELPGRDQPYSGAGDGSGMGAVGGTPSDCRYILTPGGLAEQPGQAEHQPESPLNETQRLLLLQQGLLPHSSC
The conditions noted are these: at 1 µM.
Regarding `O=C1Nc2ccccc2/C1=C1\CCc2cc(O)ccc21`, the inhibition turned out to be 18.8%.

Turning to `CCS(=O)(=O)c1ccc(OC)c(Nc2ncc(-c3cccc(C(C)=O)c3)o2)c1`, the inhibition is 24.1%.

In the case of `Cc1ccc(-c2cc3c(NC(=O)C4CC4)ncnc3o2)cc1`, the inhibition stood at 47.8%.

Regarding `COc1ccc(-c2nn3ncccc3c2-c2ccnc(Nc3ccc(F)c(F)c3)n2)cc1`, the inhibition is 6.24%.

`O=C(Nc1n[nH]c2nnc(-c3cccnc3)cc12)C1CC1`: the inhibition is 1.65%.

As to `O=C(O[C@H]1CN[C@H](C#Cc2cc3ncnc(Nc4ccc5c(ccn5Cc5cc(F)ccc5F)c4)c3s2)C1)N1CCOCC1`, the inhibition amounted to 3.08%.

In the case of `COc1cccc(Nc2nccc(-c3cnn4ncccc34)n2)c1`, the inhibition was 21.2%.

As for `Nc1nccc(-c2c(-c3ccc(F)cc3)ncn2C2CCNCC2)n1`, the inhibition is 1.14% and -0.71%.

As to `NC(=O)c1ccc2c(-c3ccnc(NCCCO)n3)c(-c3ccc(F)cc3)nn2c1`, the inhibition was found to be 3.98%.

On to `CS(=O)(=O)Nc1ccc(-c2cc(-c3ccccc3)cc(C(N)=O)c2N)cc1`, for which the inhibition amounted to 0.42%.

Take `CS(=O)(=O)Nc1ccc(-c2ccc3c(NC(=O)C4CC4)n[nH]c3c2)cc1`: the inhibition was found to be 13.6%.

Turning to `Cn1c(-c2nonc2N)nc2cnccc21`, the inhibition worked out at 0.09%.

In the case of `CC1=C(C(=O)Nc2ccc3[nH]ncc3c2)C(c2ccc(F)cc2)N=C(c2ccc(C(F)(F)F)nc2)N1` (stereo unspecified), the inhibition was determined as 3.3%.

As for `c1ccc(-c2n[nH]cc2-c2ccnc(-c3ccc(OCCn4ccnc4)cc3)c2)nc1`, the inhibition came to 1.47%.

For `CS(=O)(=O)CCNCc1ccc(-c2ccc3ncnc(Nc4ccc(OCc5cccc(C(F)(F)F)c5)cc4)c3c2)o1`, the inhibition was found to be 0.73%.

Take `FC(F)(F)CNc1nccc(-c2cnn3ncccc23)n1`: the inhibition came out at 2.17%.

For `COc1ccc2ncn(-c3cc(O[C@H](C)c4ccccc4C(F)(F)F)c(C(N)=O)s3)c2c1`, the inhibition turned out to be 2.75%.

As for `N#Cc1cccc(Nc2ncc(-c3ccccc3)o2)c1`, the inhibition turned out to be 6.8%.

As to `CCN1CCC(C(=O)Nc2n[nH]c3nnc(-c4cccc(F)c4F)cc23)CC1`, the inhibition is 1.67%.

Take `CNC(=O)c1ncccc1Nc1nc(Nc2cc3c(cc2OC)CCCN3C(=O)CN(C)C)nc2[nH]ccc12`: the inhibition turned out to be 5.61%.

With `CNC(=O)c1cncc(/C=C/c2ccccc2C)c1`, the inhibition amounted to 3.96%.

For the molecule `CS(=O)(=O)CCNCc1ccc(-c2ccc3ncnc(Nc4ccc(OCc5ccccc5)cc4)c3c2)o1`, the inhibition was found to be 4.25%.

With `CS(=O)(=O)CCNCc1ccoc1-c1ccc2ncnc(Nc3ccc(OCc4ccccc4)cc3)c2c1`, the inhibition stood at 3.68%.

Turning to `COc1cc2c(cc1Nc1nc(Nc3cccc(F)c3C(N)=O)c3cc[nH]c3n1)N(C(=O)CN1CCN(C(C)C)CC1)CC2`, the inhibition stood at 0.01%.

As to `CN1CCC(n2cnc(-c3ccc(F)cc3)c2-c2ccnc(NCCO)n2)CC1`, the inhibition worked out at 5.81%.

Turning to `CCn1c(-c2nonc2N)nc2cncc(C(=O)NCCNC)c21`, the inhibition was determined as 5.41%.

For `OCCCNc1nccc(-c2c(-c3ccc(F)cc3)nn3cc(C(F)(F)F)ccc23)n1`, the inhibition came to 1.03%.

In the case of `NS(=O)(=O)c1ccc(N/N=C2\C(=O)Nc3ccc(C(=O)NCc4ccncc4)cc32)cc1`, the inhibition was determined as 8.28%.

`CC1(C)CC(n2cnc(-c3ccc(F)cc3)c2-c2ccnc(N)n2)CC(C)(C)N1`: the inhibition was 5.65%.

Turning to `COC(=O)Nc1nc2ccc(Oc3ccc(NC(=O)Nc4cc(C(F)(F)F)ccc4F)cc3)cc2s1`, the inhibition was 40%.

Regarding `COc1c(C(N)=O)cc(-c2ccc(Cl)cc2)cc1-c1ccc(S(N)(=O)=O)cc1`, the inhibition turned out to be 2.96%.
